# Assay results as given in the supplement of paper PMC9694430.
# Assays:
# Experiment in all cases: thermal shift delta Tm vs DMSO control; higher = stronger stabilization (binding)
# Conditions in all cases: 12.5 µM; protein concentration 2 µM
# LOC_OS01G01410-cb001 = tested on: LOC_OS01G01410-cb001
# Summary of the method: (§1)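 Thermal shift values come from differential scanning fluorimetry on purified rice kinase domains made in E. coli, with melting temperatures obtained from Boltzmann fits. Samples of 19.5 μl held 2 μM kinase, 100 mM potassium phosphate pH 7.5, 150 mM NaCl, 10% glycerol, 5 × SYPRO Orange and compound in DMSO, and were heated from 25°C to 95°C at 0.05°C/s. Each shift is a triplicate mean relative to the DMSO-only protein sample.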
# LOC_OS01G02750-cb003 = tested on: LOC_OS01G02750-cb003
# Summary of the method: as §1
# LOC_OS01G10900-cb004 = tested on: LOC_OS01G10900-cb004
# Summary of the method: as §1
# LOC_OS01G13800-cb001 = tested on: LOC_OS01G13800-cb001
# Summary of the method: as §1
# LOC_OS01G14860-cb001 = tested on: LOC_OS01G14860-cb001
# Summary of the method: as §1
# LOC_OS01G21960-cb002 = tested on: LOC_OS01G21960-cb002
# Summary of the method: as §1
# LOC_OS01G39600-cb002 = tested on: LOC_OS01G39600-cb002
# Summary of the method: as §1
# LOC_OS01G48390-cb002 = tested on: LOC_OS01G48390-cb002
# Summary of the method: as §1
# LOC_OS01G51400-cb002 = tested on: LOC_OS01G51400-cb002
# Summary of the method: as §1
# LOC_OS01G52050-cb004 = tested on: T1, LOC_OS01G52050-cb004
# T1 sequence (whole entry): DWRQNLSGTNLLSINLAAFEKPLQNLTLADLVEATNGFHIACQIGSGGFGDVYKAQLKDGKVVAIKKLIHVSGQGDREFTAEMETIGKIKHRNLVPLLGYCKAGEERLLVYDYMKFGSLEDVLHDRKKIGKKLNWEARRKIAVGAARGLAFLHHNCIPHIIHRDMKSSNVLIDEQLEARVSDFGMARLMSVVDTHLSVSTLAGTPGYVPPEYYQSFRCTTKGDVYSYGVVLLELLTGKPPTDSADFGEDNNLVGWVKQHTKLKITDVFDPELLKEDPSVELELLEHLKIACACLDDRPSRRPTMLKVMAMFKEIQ
# Summary of the method: as §1
# LOC_OS01G57100-cb003 = tested on: LOC_OS01G57100-cb003
# Summary of the method: as §1
# LOC_OS01G60330-cb001 = tested on: LOC_OS01G60330-cb001
# Summary of the method: as §1
# LOC_OS01G60700-cb002 = tested on: LOC_OS01G60700-cb002
# Summary of the method: as §1
# LOC_OS01G63280-cb003 = tested on: LOC_OS01G63280-cb003
# Summary of the method: as §1
# LOC_OS01G67340-cb003 = tested on: LOC_OS01G67340-cb003
# Summary of the method: as §1
# LOC_OS01G70970-cb002 = tested on: LOC_OS01G70970-cb002
# Summary of the method: as §1
# LOC_OS02G07810-cb001 = tested on: LOC_OS02G07810-cb001
# Summary of the method: as §1
# LOC_OS02G08530-cb003 = tested on: LOC_OS02G08530-cb003
# Summary of the method: as §1
# LOC_OS02G14120-cb001 = tested on: LOC_OS02G14120-cb001
# Summary of the method: as §1
# LOC_OS02G17970-cb001 = tested on: LOC_OS02G17970-cb001
# Summary of the method: as §1
# 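Also: purified Escherichia coli-expressed rice kinase domain construct.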
SMILES,thermal shift delta Tm (LOC_OS01G01410-cb001) [°C],thermal shift delta Tm (LOC_OS01G02750-cb003) [°C],thermal shift delta Tm (LOC_OS01G10900-cb004) [°C],thermal shift delta Tm (LOC_OS01G13800-cb001) [°C],thermal shift delta Tm (LOC_OS01G14860-cb001) [°C],thermal shift delta Tm (LOC_OS01G21960-cb002) [°C],thermal shift delta Tm (LOC_OS01G39600-cb002) [°C],thermal shift delta Tm (LOC_OS01G48390-cb002) [°C],thermal shift delta Tm (LOC_OS01G51400-cb002) [°C],thermal shift delta Tm (LOC_OS01G52050-cb004) [°C],thermal shift delta Tm (LOC_OS01G57100-cb003) [°C],thermal shift delta Tm (LOC_OS01G60330-cb001) [°C],thermal shift delta Tm (LOC_OS01G60700-cb002) [°C],thermal shift delta Tm (LOC_OS01G63280-cb003) [°C],thermal shift delta Tm (LOC_OS01G67340-cb003) [°C],thermal shift delta Tm (LOC_OS01G70970-cb002) [°C],thermal shift delta Tm (LOC_OS02G07810-cb001) [°C],thermal shift delta Tm (LOC_OS02G08530-cb003) [°C],thermal shift delta Tm (LOC_OS02G14120-cb001) [°C],thermal shift delta Tm (LOC_OS02G17970-cb001) [°C]
Cn1ncc(Cl)c1-c1cc(C(=O)N[C@H](CN)Cc2cccc(F)c2)sc1Cl,0.78,2.36,0.19,-0.25,0.67,0.59,-0.1,0.28,0.18,0.5,0.79,0.75,0.77,0.1,0.54,0.15,0.41,0.69,1.31,0.56
C=CCc1ccc(O)c(-c2ccc(O)c(CC=C)c2)c1 [Honokiol],0.83,1.12,0.85,0.22,0.9,1.38,1.21,0.93,0.36,1.76,2.73,0.73,1.34,1.12,1.09,0.71,1.8,1.59,0.96,1.32
O=C(/C=C/c1ccc(O)c(O)c1)c1ccc(O)cc1O [Butein],3.34,6.05,1.41,1.88,4.26,3.26,4.11,1.83,2.14,9.01,4.85,7.74,1.12,17.7,7.74,2.95,1.6,1.81,4.14,3.5
